Assay [1] can be described thus: reducers of endogenous Her2 protein level, primary screen, SKBR3 breast tumor cells, AlphaScreen, ATP viability (AID 461;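 active means Her2 level under about 52% in both replicate screens, with viability over 70% of control, limit read from the data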;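 on Her2 level: lower value means less Her2 protein in the cells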;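 on viability: percent of carrier control wells set as 100% viability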). As to conditions: 18-24 h, measured here: SKBR3 viability, ATP luminescence, at 10 µM. Background: Alpha assays give light when donor and acceptor beads are brought close together.
In assay [2] the target is Receptor tyrosine-protein kinase erbB-2 (Homo sapiens) (UniProt P04626). The description is as above. As to conditions: 18-24 h, at 10 µM, stronger effect = lower value.
Receptor tyrosine-protein kinase erbB-2 (Homo sapiens), sequence (P04626 whole entry, looked up): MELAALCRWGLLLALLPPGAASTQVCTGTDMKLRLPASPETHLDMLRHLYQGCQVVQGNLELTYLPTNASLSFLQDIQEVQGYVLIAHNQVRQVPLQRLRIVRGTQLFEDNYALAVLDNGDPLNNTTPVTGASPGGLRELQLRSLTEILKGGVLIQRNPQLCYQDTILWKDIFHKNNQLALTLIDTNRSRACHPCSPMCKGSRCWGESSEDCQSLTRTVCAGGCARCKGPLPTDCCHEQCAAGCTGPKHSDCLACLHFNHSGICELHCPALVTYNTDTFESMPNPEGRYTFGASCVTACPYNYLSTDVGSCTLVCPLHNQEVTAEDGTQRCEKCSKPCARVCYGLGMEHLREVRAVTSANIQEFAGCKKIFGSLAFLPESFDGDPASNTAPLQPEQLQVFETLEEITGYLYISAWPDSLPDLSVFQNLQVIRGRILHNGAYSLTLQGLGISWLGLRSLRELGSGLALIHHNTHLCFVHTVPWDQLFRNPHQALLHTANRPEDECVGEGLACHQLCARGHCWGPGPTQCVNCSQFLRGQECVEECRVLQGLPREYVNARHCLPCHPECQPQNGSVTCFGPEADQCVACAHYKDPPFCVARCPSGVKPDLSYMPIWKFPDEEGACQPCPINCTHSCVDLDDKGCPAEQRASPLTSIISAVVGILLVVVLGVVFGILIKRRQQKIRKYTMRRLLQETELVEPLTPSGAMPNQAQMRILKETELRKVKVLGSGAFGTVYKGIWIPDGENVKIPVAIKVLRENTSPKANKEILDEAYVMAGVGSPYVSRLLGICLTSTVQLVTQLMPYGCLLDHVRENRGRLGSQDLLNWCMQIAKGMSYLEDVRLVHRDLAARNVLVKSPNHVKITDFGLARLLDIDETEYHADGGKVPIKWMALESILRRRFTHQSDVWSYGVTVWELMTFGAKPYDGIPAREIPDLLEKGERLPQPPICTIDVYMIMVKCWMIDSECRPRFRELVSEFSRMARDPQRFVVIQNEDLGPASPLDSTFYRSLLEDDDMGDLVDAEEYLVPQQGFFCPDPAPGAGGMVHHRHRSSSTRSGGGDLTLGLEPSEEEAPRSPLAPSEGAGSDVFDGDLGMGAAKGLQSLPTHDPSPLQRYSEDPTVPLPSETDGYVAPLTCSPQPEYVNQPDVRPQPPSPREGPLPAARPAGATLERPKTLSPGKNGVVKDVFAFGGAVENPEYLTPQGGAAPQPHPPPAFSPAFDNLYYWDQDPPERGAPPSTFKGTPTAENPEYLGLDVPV
Assay [3] in a line: SK-BR-3 cell growth inhibitors, pilot screen, 24 h, human (AID 572;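 active means viability at or below 10% of carrier control in both of two separate runs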;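 further: compound exposure lasted between 18 and 24 h rather than exactly 24 h; 100% = carrier-treated control wells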). As to conditions: SK-BR-3 viability, CellTiter-Glo luminescence, at 10 µM, stronger effect = lower value. (In general: Cellular ATP, detected with luciferase, serves as a proxy for viable cell number.)
The nature of assay [4]: HUVEC growth inhibition – cell-based, human, primary screen (AID 575;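 active means viability at or below 30% in both replicate assays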;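 further: 100% = median of untreated cell wells with 0.1% DMSO on each plate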). As to conditions: HUVEC proliferation, CellTiter-Glo luminescence, 72 h; at 10 µM; stronger effect = lower value.
Assay [5] is described as follows: growth inhibitors of H69AR lung tumor, primary screen, human, duplicate replicates (AID 580;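 active means viability at or under a set limit in both replicates, limit being median viability minus 3 SD, cut at about 48% in these data, passing the limit was not always enough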;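 further: 100% = mean luminescence of untreated wells and 0% = no signal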). As to conditions: H69AR lung tumor cells viability, ATP luminescence, 72 h; at 10 µM; stronger effect = lower value.
Assay [6] in a line: reversal of MRP1-mediated doxorubicin resistance, pilot screen, H69AR cells, doxorubicin co-treatment (AID 601). As to conditions: CellTiter-Glo, 72 h, at 10 µM; for differential viability (reversal): stronger effect = higher value.
A short description of assay [7]: 384-well plate pilot, post-Golgi transport modulator project, inhibition of yeast transport mutant growth (AID 636; in the data active means inhibition above about 31%). As to conditions: absorbance 615 nm, about 18 h, stronger effect = higher value.
Assay [8] is described as follows: growth suppression of yeast trafficking mutant, preliminary HTS, modulators of trafficking downstream of Golgi apparatus project, 1536-format plate, OD 615 nm (AID 637; in the data active means inhibition above about 30%). As to conditions: yeast transport mutant growth, absorbance 615 nm, 18 h; stronger effect = higher value.
Assay [9] in a line: OD615 S. cerevisiae growth inhibition, permissive medium, pilot counter-assay, permissive growth control for S. cerevisiae lifespan shortening project (AID 705;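 active means growth inhibition above 25% in both replicates, a cutoff set 3 SD above the mean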). As to conditions: OD615, 24 h, at 10 µM, stronger effect = higher value.
Assay [10] is described as follows: Restrictive medium S. cerevisiae growth inhibition, OD615, pilot screen of yeast lifespan reduction project, restrictive growth control (AID 706;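 active means growth inhibition above a set limit, 3 SD over mean compound inhibition, in both replicates, cut at about 43% in these data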;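 further: modified DeaD lifespan yeast strain shifted to restrictive glucose medium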). As to conditions: OD615, 48 h, at 10 µM, stronger effect = higher value.
Assay [11] is described as follows: viability gain of MRP-1-high H69AR cells under doxorubicin, pilot screen, MRP-1 activator project, CellTiter-Glo, duplicate (AID 807;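 active means viability increase at or above a cutoff of the median across tested compounds plus 3 SD, cut at about 8.5% in these data, passing the limit was not always enough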;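 further: compound pretreatment 18-22 h then 72 h combined with doxorubicin; 0% = doxorubicin alone and 100% = vehicle without doxorubicin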). As to conditions: H69AR viability with doxorubicin, CellTiter-Glo luminescence; at 10 µM; stronger effect = higher value.
The nature of assay [12]: growth suppression of beta-catenin knockout HCT116, pilot screen, human colon tumor cells (AID 823;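 active means cell viability at or below a set limit in both duplicate runs, the limit being the all-compound median minus 4 SD, cut at about 23% in these data, passing the limit was not always enough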;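 further: 0% = wells killed by 20 µM Hyamine and 100% = untreated DMSO cell wells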). As to conditions: CellTiter-Glo, 60 h, at 10 µM, stronger effect = lower value.
Assay [13] can be described thus: growth suppression of PTEN-deleted HCT116, pilot screen, cell-based, HCT116 clonal line, CellTiter-Glo (AID 824;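 active means viability at or below 27.92% in each of two runs, the all-compound median minus 4 SD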;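 further: 0% = 20 µM Hyamine control and 100% = vehicle cell control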). As to conditions: 60 h, at 10 µM, stronger effect = lower value.
Assay [14] can be described thus: inhibitors of the yeast RAM network, pilot screen, dse1pr::URA3 reporter, 5-FOA selection (AID 869;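 active means inhibition over a set limit, the all-compound mean plus 3 SD, in both replicate runs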;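 further: 0% = DMSO wells with no growth and 100% = 10 µM 1-NA-PP1 with full growth; RAM network block rescues cells from 5-FOA so hits raise OD615 growth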). As to conditions: S. cerevisiae dse1pr::URA3 5-FOA growth, OD615, 2 d; at 10 µM; stronger effect = higher value; strain carries analog-sensitive mutant Cbk1 kinase.
Assay [15] can be described thus: RAM signaling pathway blockade in yeast – S. cerevisiae, Pdr1DBD-CYC8 efflux-inhibited sensitized strain, primary screen (AID 1298;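 active means RAM network inhibition above 8.4% in each of two replicates, 3 SD over the compound average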;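 further: 0% = DMSO untreated cells without growth and 100% = 10 µM 1-NA-PP1 full growth; higher means more yeast growth rescued from 5-FOA killing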). As to conditions: S. cerevisiae cbk1-as DSE1-URA3 strain, 5-FOA growth OD615, 2 d; at 50 µM; stronger effect = higher value.
The mark [16] stands for this setting: H69AR cells + 2 uM doxorubicin, measured here: viability with 2 uM doxorubicin, stronger effect = lower value.
The mark [17] stands for this setting: H69AR cells, compound alone cytotoxicity.

Results filed as inconclusive are left out. Activity calls are given as the source filed them.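 How the source made its calls, unless noted: active means viability loss from added drug above about 55%, and viability with drug at most 40%, in both replicates (limit read from the data, passing the limit was not always enough); inconclusive means both conditions met in only one replicate; inactive means neither replicate meets both conditions.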

For orientation: viability means a read-out of living cells in per cent, often relative to untreated cells. The inhibition is the drop in the measured response relative to a control, in per cent. For `CCOc1ccc(N(CC(=O)NC2CCCC(C)C2C)S(=O)(=O)c2c(C)noc2C)cc1` (configuration not stated), the viability in assay [1] was 89.5%; in [3] it was 89.5% (inactive); in [4], 64.3% (inactive); in [5], 73.1% (inactive); in [6] (setting [16]), 66.3%; in assay [6] (setting [17]), 73.1%. The viability in [12] was 82.8% (inactive); in assay [13], 83.6% (inactive). Further, the Her2 level in assay [2] is 81.5% (inactive). The differential viability (reversal) in assay [6] (H69AR cells + 2 uM doxorubicin) was 6.81% (inactive). Besides, the inhibition is 1.41% (inactive) in [7], 13.5% (inactive) in assay [8] and 0.98% (inactive) in assay [14]. For the same molecule, the growth inhibition is -9.98% (inactive) in assay [9] and -14.4% (inactive) in assay [10]. For the same molecule, the viability increase in assay [11] was -1.09% (inactive). Further, in [15], the RAM network inhibition was 6.62% (inactive).

For the molecule `O=C(Nc1cccc(F)c1)C1C2C=CC3(CN(CCCN4CCOCC4)C(=O)C13)O2` (configuration not stated), the viability in [1] is 96%; in assay [3], 96% (inactive); in assay [4] it was 89.4% (inactive); in assay [5], 103% (inactive); in assay [6] (setting [16]), 83.1%; in assay [6] (setting [17]) it was 103%. The viability in assay [12] and in [13] was 106% (inactive) throughout. Also, the Her2 level in [2] is 104% (inactive). In assay [6] (H69AR cells + 2 uM doxorubicin), the differential viability (reversal) is 20.3% (inactive). Further, the inhibition was -2.27% (inactive) in assay [7], -3.11% (inactive) in [8] and 0.595% (inactive) in assay [14]. Besides, the values for the growth inhibition in assay [9] and in assay [10] were 1.12% (inactive) and 1.81% (inactive), respectively. Besides, the viability increase in assay [11] is 0.8% (inactive). Also, in assay [15], the RAM network inhibition was 2.03% (inactive).

Regarding `COc1ccc(N2CCN(c3oc(COc4ccccc4Cl)nc3C#N)CC2)cc1`, the viability in [1] is 109%; in [3] it was 109% (inactive); in [4], 104% (inactive); in assay [5], 92.3% (inactive); in assay [6] (setting [16]), 83.6%; in assay [6] (setting [17]) it was 92.3%. Moreover, the viability in [12] was 65.7% (inactive); in [13], 64.9% (inactive). Also, the Her2 level in assay [2] was 105% (inactive). Further, in assay [6] (H69AR cells + 2 uM doxorubicin), the differential viability (reversal) was 8.78% (inactive). In addition, the inhibition is -6.23% (inactive) in assay [7] and -4.75% (inactive) in assay [8]. For the same molecule, the growth inhibition in assay [9] is -2.64% (inactive); in assay [10] it was -5.2% (inactive). In addition, the viability increase in [11] is 2.27% (inactive). Moreover, the RAM network inhibition in assay [15] was 4.12% (inactive).

Take `Cc1cc(C)c(C(=O)Nc2ccc(S(=O)(=O)Nc3onc(C)c3C)cc2)c(C)c1`: the viability in assay [1] is 110%; in assay [3], 110% (inactive); in [4] it was 79.5% (inactive); in assay [5], 93.4% (inactive); in [6] (setting [16]), 86.9%; in assay [6] (setting [17]), 93.4%. The viability in assay [12] is 93.3% (inactive); in [13], 95.3% (inactive). In addition, the Her2 level in [2] was 100% (inactive). In [6] (H69AR cells + 2 uM doxorubicin), the differential viability (reversal) was 6.5% (inactive). For the same molecule, the inhibition in assay [7] is -6.27% (inactive); in assay [8], -1.48% (inactive); in assay [14], 2.68% (inactive). The growth inhibition in assay [9] is -15% (inactive); in [10] it was -9.75% (inactive). In addition, the viability increase in [11] was 2.97% (inactive). For the same molecule, the RAM network inhibition in assay [15] is 10.4% (inactive).

Regarding `COc1ccccc1CC(=O)Nc1ccc(OC)c(OC)c1`, the viability is 102% in assay [1]; 102% (inactive) in [3]; 101% (inactive) in assay [4]; 89.6% (inactive) in [5]; 83.6% in assay [6] (setting [16]); 89.6% in [6] (setting [17]). Further, the figures for the viability in [12] and in assay [13] were 101% (inactive) and 104% (inactive), respectively. For the same molecule, in assay [2], the Her2 level is 98.5% (inactive). The differential viability (reversal) in [6] (H69AR cells + 2 uM doxorubicin) is 6% (inactive). The results for the inhibition in assay [7], in assay [8] and in assay [14] were -6.76% (inactive), 5.74% (inactive) and 1.22% (inactive), respectively. Further, the growth inhibition in assay [9] is -8.11% (inactive); in assay [10], -4.82% (inactive). Further, the viability increase in assay [11] is -0.4% (inactive). The RAM network inhibition in assay [15] was 2.2% (inactive).

In the case of `COc1ccc(OCc2nc(C#N)c(N3CCN(c4ccc(OC)cc4)CC3)o2)cc1`, the viability is 94% in [1]; 94% (inactive) in [3]; 90.6% (inactive) in [4]; 94% (inactive) in [5]; 79% in assay [6] (setting [16]); 94% in assay [6] (setting [17]). Besides, the figures for the viability in [12] and in assay [13] were 72.5% (inactive) and 73.5% (inactive), respectively. For the same molecule, in assay [2], the Her2 level is 115% (inactive). Besides, the differential viability (reversal) in assay [6] (H69AR cells + 2 uM doxorubicin) is 15% (inactive). For the same molecule, the inhibition in [7] was -3.07% (inactive); in assay [8] it was -8.17% (inactive); in [14] it was 1.06% (inactive). Besides, the growth inhibition in assay [9] was -0.985% (inactive); in assay [10], -1.77% (inactive). The viability increase in [11] is 9.38% (active). In addition, the RAM network inhibition in [15] is 9.16% (inactive).

`COCCNC(=O)CN1CCN(Cc2cccc(Cl)c2)C1=O`: the viability in [1] was 102%; in assay [3], 102% (inactive); in assay [4], 99.3% (inactive); in assay [5] it was 103% (inactive); in [6] (setting [16]), 85.4%; in assay [6] (setting [17]), 103%. Also, the values for the viability in [12] and in assay [13] were 102% (inactive) and 95.5% (inactive), respectively. Also, the Her2 level in [2] was 112% (inactive). Also, the differential viability (reversal) in assay [6] (H69AR cells + 2 uM doxorubicin) is 17.5% (inactive). In addition, the inhibition is -5.47% (inactive) in [7], -3.93% (inactive) in assay [8] and 0.485% (inactive) in assay [14]. Further, the growth inhibition is 6.16% (inactive) in [9] and 1.19% (inactive) in assay [10]. Besides, in assay [11], the viability increase was -0.8% (inactive). Moreover, in assay [15], the RAM network inhibition was -0.14% (inactive).

Consider `CNC(=O)c1ccsc1NC(=O)c1ccccc1`, for which the viability was 88.5% in assay [1]; 88.5% (inactive) in assay [3]; 83.8% (inactive) in assay [4]; 80.8% (inactive) in [5]; 84.5% in [6] (setting [16]); 80.8% in assay [6] (setting [17]). The viability is 102% (inactive) in assay [12] and 95.2% (inactive) in assay [13]. Besides, the Her2 level in assay [2] is 74% (inactive). Also, the differential viability (reversal) in [6] (H69AR cells + 2 uM doxorubicin) was -3.68% (inactive). The figures for the inhibition in assay [7], in assay [8] and in assay [14] were -4.8% (inactive), -3.5% (inactive) and 1.97% (inactive), respectively. The growth inhibition is 14.6% (inactive) in assay [9] and 14.5% (inactive) in assay [10]. Besides, in assay [11], the viability increase was -0.77% (inactive). In assay [15], the RAM network inhibition is -1.39% (inactive).

Take `O=C(Nc1ccc2snnc2c1)N1CCN(c2ccccc2)CC1`: the viability was 81.5% in [1]; 81.5% (inactive) in [3]; 75.4% (inactive) in [4]; 85.3% (inactive) in [5]; 92.9% in [6] (setting [16]); 85.3% in assay [6] (setting [17]). For the same molecule, the viability in assay [12] was 85.2% (inactive); in assay [13], 79.4% (inactive). In addition, in assay [2], the Her2 level is 86% (inactive). Moreover, the differential viability (reversal) in assay [6] (H69AR cells + 2 uM doxorubicin) is -7.63% (inactive). The results for the inhibition in assay [7], in assay [8] and in [14] were -0.38% (inactive), -2.33% (inactive) and 1.3% (inactive), respectively. The growth inhibition is -13.7% (inactive) in [9] and -17.1% (inactive) in assay [10]. Further, the viability increase in assay [11] was -2.11% (inactive). Also, the RAM network inhibition in [15] was 5.24% (inactive).

The record behind these values is PubChem BioAssay.
